Compound activity deposited in PubChem by National Center for Advancing Translational Sciences (NCATS).
D1 antagonist – Antagonist of Human D 1 Dopamine Receptor: qHTS; AID 504652, 2011; activity change, negative = inhibition, % at 10 µM; D(1A) dopamine receptor (Homo sapiens), P21728; HEK293 TREx D1 cells, calcium flux, dopamine EC80; active compounds read low; 3.2% of 360,000 active; in the data active = activity change below about -30%; also: % is scaled to controls: 0 for no effect and ±100 for the full control effect
Target sequence (P21728 whole entry, looked up): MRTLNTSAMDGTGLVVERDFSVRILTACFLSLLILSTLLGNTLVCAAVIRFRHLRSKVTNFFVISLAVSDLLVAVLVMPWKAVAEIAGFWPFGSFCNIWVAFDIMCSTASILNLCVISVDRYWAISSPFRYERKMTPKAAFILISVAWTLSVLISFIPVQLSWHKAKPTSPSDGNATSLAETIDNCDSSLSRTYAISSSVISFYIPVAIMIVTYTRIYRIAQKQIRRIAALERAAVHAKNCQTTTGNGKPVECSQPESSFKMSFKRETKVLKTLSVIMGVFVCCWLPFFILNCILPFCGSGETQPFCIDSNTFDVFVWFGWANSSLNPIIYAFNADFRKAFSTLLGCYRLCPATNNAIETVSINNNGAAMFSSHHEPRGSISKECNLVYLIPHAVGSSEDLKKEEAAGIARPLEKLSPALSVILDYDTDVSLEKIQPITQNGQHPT
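Kinetic fluorescence of a calcium dye serves as the read-out. D1-expressing Hek293 Trex cells, induced overnight at 30 C, are exposed to compound for 180 s before an EC80 dopamine addition, then read 180 s further.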
TRHR agonist – qHTS for Small Molecule Agonists and Allosteric Enhancers of Human TRH Receptor: Primary Screen for Agonists; TRHR cells, calcium flux fluo-8, FDSS agonist mode; activation, % at 2 µM; 0.18% of 360,000 active; also: 0% is about no effect
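TRHR-expressing cells loaded with fluo-8 calcium dye; 23 nL library compound pin-transferred, kinetic FDSS fluorescence (Ex 480/Em 530) recorded about 180 s for agonist-induced calcium release, before a 10 nM TRH EC20 addition for potentiator mode.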
D1 ag – Allosteric Agonists of the Human D1 Dopamine Receptor: qHTS; D(1A) dopamine receptor (Homo sapiens), P21728; HEK293 T-REx D1 cells, calcium flux, agonist mode; activation, % at 2 µM; 1% of 360,000 active; also: 0% is about no effect
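Inducible HEK293 T-REx D1 cells, force-coupled to calcium signalling, were plated at 4000 cells/well with tetracycline and held overnight at 30 C. After no-wash calcium dye loading, compound-evoked calcium rise over 180 s flagged agonists.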
TRHR enhancer – qHTS for Small Molecule Agonists and Allosteric Enhancers of Human TRH Receptor: Primary Screen for Enhancers | Thyrotropin-releasing hormone receptor (Homo sapiens), P34981 | TRHR cells, fluo-8 calcium fluorescence, EC20 TRH enhancement | enhancement, % at 2 µM | 0.66% of 360,000 active; in the data active = enhancement above about 30%; also: 0% is about no effect
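Enhancer read-out: after compound pinning and an initial kinetic agonist-mode read, an EC20 of TRH (10 nM final) was injected and fluo-8 calcium signal (Ex 480/Em 530) followed at 1 s/cycle for 100 cycles in TRHR-expressing cells.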
D1 potentiator – Potentiators of Human D1 Dopamine Receptor: qHTS | HEK293 TREx D1 cells, calcium flux, dopamine EC20 potentiation | potentiation, % at 10 µM | 0.036% of 360,000 active; in the data active = potentiation above about 30%; also: 0% is about no effect
Active calls of the source: *; . = no result given; ! = a repeat was not active. Shown are actives, neighbours in structure and some others; about 4.7% of the full set was active somewhere. Rule as the data show it, unless noted: active = activation above about 30%; inactive = the rest.

SMILES	D1 antagonist	TRHR agonist	D1 ag	TRHR enhancer	D1 potentiator
CC(C)N=c1c([N+](=O)[O-])nn(C)n1O	-58*	0	2	4	-4
COc1cc2[nH]c(=O)n(CCCCCC(=O)N3CCN(c4cccc(C(F)(F)F)c4)CC3)c(=O)c2cc1OC	-16	0	0	5	1
O=C(Nc1ccccc1)Nc1ccccc1	-33*	3	8	0	-4
Cc1c(Cl)cccc1NC(=O)Cn1cc(C(=O)C2CCCCC2)c2ccccc21	-3	0	3	-2	-1
Cc1ccc(NC(=O)c2ccc(CN3C(=O)CCn4nc(C)cc43)cc2)c(Cl)c1	-34*	0	1	-2	-3
Cc1cc(N2CCN(C)CC2)nc2ccc(NC(=S)N3CCN(c4cccc(Cl)c4)CC3)cc12	3	0	0	-3	-4
Cc1nn2cnc3sc4c(c3c2nc1=O)CCCC4	-86*	0	-1	-11	-7
CC(=O)Nc1ccc(C(=S)NCC2(N(C)C)CCCCC2)cc1	5	3	12	-11	-7
COCCNC(=S)N1CCC(C(=O)c2ccc(C)cc2)CC1	1	0	7	7	-6
COc1ccc2oc(C(=O)NCCN3CCOCC3)c(C)c2c1OC	20	1	0	34*	-1
O=C(C1=C[C@H](c2csc3ccccc23)C[C@H](OCc2ccc(CO)cc2)O1)N1CCN(Cc2ccc3c(c2)OCO3)CC1	-34*	1	0	-6	4
Cn1nnnc1Sc1ncnc2scc(I)c12	-23	1	1	-1	9
C#CCOCCOCCOCCNc1nc(N2CCN(C(=O)CCCCCCCCCCNC(=O)[C@H](CCCCN)n3cc(CCO)nn3)CC2)nc(N2CCN(C(=O)CCCCCCCCCCNC(=O)[C@H](CCCCN)n3cc(C[C@@H](C)CC)nn3)CC2)n1	30	1	70*	-4	13
CCOC(=O)CNC(=O)C1CCCc2c1[nH]c1ccc(Cl)cc21 (configuration not stated)	-35*	0	16	-2	-3
CN(C(=O)c1cc2n(n1)C(C(F)(F)F)CC(c1ccco1)N2)c1ccccc1 (configuration not stated)	-50*	1	0	-3	-5
Cc1ccc(O)c(NC(=O)c2cc(-c3ccccc3O)no2)c1	-31*	0	15	-7	7
O=C(NCCc1ccc(Cl)cc1)c1ccc(CSCc2ccccc2Cl)o1	-20	2	31*	-4	-2
COC(=O)C1=C(C)NC(=O)CC1c1ccccc1F (configuration not stated)	-18	1	0	-6	-7
CCN1CCN(c2ncc3c(n2)CCN(Cc2ccc(C)s2)C3)CC1	-32*	0	0	4	-1
COc1cccc(CNC(=O)CCCn2nc(C)c3c(C)n(-c4ccc(C)cc4)nc3c2=O)c1OC	-54*!	-2	3	3	-1
Cc1ccc(C)c(C(=O)C(C)Sc2nc3nn(-c4ccccc4)c(=O)c-3c3n2CCCCC3)c1 (configuration not stated)	-36*	0	4	15	2
O=c1[nH]c(SCc2nc3c(cnn3-c3ccccc3)c(=O)[nH]2)nc2ccccc12	-9	1	3	-1	5
COCCn1nnnc1C(c1cccc(C(F)(F)F)c1)N1CCOCC1 (configuration not stated)	-42*	-1	0	-6	-5
CCOc1ccc(C(=O)Nc2c(C(=O)Nc3ccccc3F)oc3ccccc23)cc1OCC	9	1	0	-3	-3
COc1ccc(C(=O)N2CCN(CCc3ccccn3)CC2)cc1	-46*!	0	50*!	19	6
SMILES	D1 antagonist	TRHR agonist	D1 ag	TRHR enhancer	D1 potentiator
COc1cccc(-n2c(C)nc3c(cnn3-c3ccc(C)c(C)c3)c2=O)c1	-48*	0	8	0	2
O=C(CSc1nc2ccccc2n1Cc1cccc(F)c1)NCc1ccccc1	0	-1	3	-4	0
NS(=O)(=O)c1ccc(NC(=O)COc2ccc(C(=O)c3ccc(F)cc3)cc2)cc1	-27	1	4	4	-13
COc1ccc(Cn2c(N)c(C#N)c3nc4ccccc4nc32)cc1	0	0	13	-3	-1
Cc1ccc(C)c(S(=O)(=O)NCCc2csc(-c3ccc(Cl)cc3)n2)c1	4	1	10	6	2
Cc1c(C(=O)O)oc2c1ccc1ccccc12	-12	0	1	8	-3
Cc1cccc(NS(=O)(=O)c2cc3c4c(c2)CC(=O)N4CCC3)c1C	-11	0	1	-6	-1
CC(C)NC(=O)c1onc(CSc2ccccc2)c1C(=O)O	1	1	-1	31*	1
N=c1n(CCO)c2ccccc2n1CCOc1ccc(F)cc1	-10	0	-1	4	1
O=C(CCCOc1ccc(Cl)cc1Cl)N1CCc2ccccc2C1	0	0	33*	13	-5
COc1ccc(CNC(=O)c2cnc3sc(N4CCCC4)nn3c2=O)cc1OC	-19	0	-1	7	-6
COc1ccc(Cc2nc(-c3ccncc3)no2)cc1	-9	-2	9	4	-4
Cc1cccc(Nc2n[nH]c(=S)s2)c1C	-12	0	3	-4	-4
Cc1ccc(NC(=O)Cn2cc(S(=O)(=O)N3CCCC3)c(S(=O)(=O)N3CCCC3)c2)cc1F	-18	1	2	32*	-6
CSCCC(/C(O)=C(\C#N)c1nc2ccccc2[nH]1)N1C(=O)c2ccccc2C1=O (configuration not stated)	-31*	-1	1	5	2
Cc1ccc(CN2CCN(C3CCN(C(=O)c4ccccc4)CC3)C(=O)C2=O)cc1	10	0	3	-1	0
O=C(COc1ccc2c3c(c(=O)oc2c1)CCC3)Nc1ccc(CN2CCOCC2)cc1	-2	0	2	33*	-3
Cc1ccccc1NC(=O)c1cc(N)ccc1N1CCCCC1	-55*	3	-2	-18	-15
FC(F)(F)c1cccc(NC(=S)N2CCN(c3ccccn3)CC2)c1	-30*	0	4	0	-3
COc1ccc(N)c2c1C(=O)c1ccccc1C2=O	-2	-1	3	5	4
C=CCn1c(C)cc(C(=O)CSc2nnc3c(Cl)cc(Cl)cn23)c1C	-25	-1	0	-1	-7
Cc1cc(C)c2ccc(=S)[nH]c2n1	-12	0	3	0	-8
